PubChem BioAssay (NCI)
About 79,000 compounds went through this panel and 15% of them were active in at least one assay; those are over-represented in the sample as a whole. Calls of active or inactive are those of the source. Cut-off read from the data, not from the text of the source: active = growth inhibition above about 70%; inactive = the rest.

How the values were obtained:
[1] = NCI Yeast Anticancer Drug Screen. Data for the wt1 strain (AID 149);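 note: 0% = growth of vehicle-treated wt1 cultures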; conditions: S. cerevisiae wt1 strain (SPY 50644) growth inhibition, hits give high values
In short: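 Compounds are added to wt1 yeast cultures. Growth is then measured. Inhibition is expressed relative to vehicle-treated controls.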

[2] = NCI Yeast Anticancer Drug Screen. Data for the rad50EPP+ strain (AID 151);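 note: 0% = growth of vehicle-treated control cultures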; conditions: S. cerevisiae rad50 mutant strain, hits give high values
In short: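 Exposing the rad50EPP+ strain to each compound, growth was compared with vehicle-only cultures to give inhibition.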

[3] = NCI Yeast Anticancer Drug Screen. Data for the mgt1 strain (AID 153); conditions: S. cerevisiae mgt1 mutant growth inhibition, hits give high values
In short: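 Genetically defined yeast (mgt1) treated with compound; inhibition of growth expressed against vehicle-treated controls.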

[4] = NCI Yeast Anticancer Drug Screen. Data for the rad50 strain (AID 155);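 note: 0% = growth of vehicle-only cultures of the same strain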; conditions: S. cerevisiae rad50 strain growth inhibition, hits give high values
In short: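 Inhibition values express reduced yeast growth in compound-treated cultures relative to vehicle-treated controls.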

[5] = NCI Yeast Anticancer Drug Screen. Data for the mec2-1 strain (AID 157); conditions: S. cerevisiae mec2-1 strain, hits give high values
In short: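 Readout is yeast growth inhibition, normalised to vehicle-treated controls, in the mec2-1 strain exposed to compound.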

[6] = NCI Yeast Anticancer Drug Screen. Data for the rad14 strain (AID 159);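 note: 0% = growth of vehicle-treated control cultures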; conditions: S. cerevisiae rad14 strain growth inhibition, hits give high values
In short: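 A mutant yeast strain defective in DNA damage repair is treated with compound; inhibition of its growth is scored against untreated, vehicle-exposed cultures.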

[7] = NCI Yeast Anticancer Drug Screen. Data for the sgs1 mgt1 strain (AID 161);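 note: 0% = growth of cultures given vehicle only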; conditions: S. cerevisiae sgs1 mgt1 strain, hits give high values
In short: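 This yeast growth screen uses a strain with defined DNA-repair lesions; compound-treated growth is compared with vehicle-treated growth.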

[8] = NCI Yeast Anticancer Drug Screen. Data for the CLN2oe strain (AID 163);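 note: 0% = growth of vehicle-only control cultures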; conditions: S. cerevisiae CLN2oe strain, hits give high values
In short: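 Values reflect how much compound exposure reduced yeast growth, referenced to vehicle-exposed cells. Assay organism is a strain with a defined genetic change affecting cell-cycle control.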

[9] = NCI Yeast Anticancer Drug Screen. Data for the cln2 rad14 strain (AID 165);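 note: 0% = growth equal to vehicle treated cultures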; conditions: S. cerevisiae cln2 rad14 strain, hits give high values
In short: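 Relative to vehicle controls, growth inhibition of compound-treated cln2 rad14 yeast was recorded.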

[10] = NCI Yeast Anticancer Drug Screen. Data for the bub3 strain (AID 167); conditions: S. cerevisiae bub3 mutant strain, hits give high values
In short: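 Steps: expose the mutant yeast strain to compound; grow alongside vehicle-treated cultures; measure growth; express inhibition against the vehicle cultures.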

[11] = NCI Yeast Anticancer Drug Screen. Data for the wt2 strain (AID 169);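 note: 0% = growth of vehicle-treated yeast cultures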; conditions: S. cerevisiae wt2 strain growth inhibition, hits give high values
In short: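 Values express reduction in yeast growth under compound treatment, referenced to vehicle-treated cells.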

[12] = NCI Yeast Anticancer Drug Screen. Data for the mlh1 strain (AID 171);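 note: 0% = growth of vehicle-treated control cultures of the same strain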; conditions: S. cerevisiae mlh1 strain growth inhibition, hits give high values
In short: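 Steps: expose the defined-mutant yeast strain to compound; expose a parallel culture to vehicle; measure growth; express compound effect as inhibition relative to the vehicle culture.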

[13] = NCI Yeast Anticancer Drug Screen. Data for the sgs1 strain (AID 173);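 note: 0% = growth of vehicle-only control cultures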; conditions: S. cerevisiae sgs1 mutant, hits give high values
In short: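 Treat defined-mutant yeast with compound; measure growth; calculate inhibition relative to vehicle-treated cells.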

[14] = NCI Yeast Anticancer Drug Screen. Data for the rad18 strain (AID 177); conditions: S. cerevisiae rad18 mutant growth inhibition, hits give high values
In short: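 A genetically defined yeast mutant impaired in DNA damage repair was treated with test compounds, then its growth was measured against cultures receiving vehicle alone.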

[15] = NCI Yeast Anticancer Drug Screen. Data for the mlh1 rad18 strain (AID 175); conditions: S. cerevisiae mlh1 rad18 strain growth inhibition, hits give high values
In short: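 Test agents were incubated with a yeast strain of defined genotype (DNA damage repair defect). Inhibition of growth was derived by comparison with vehicle-exposed cultures.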

[16] = at 5.0 µM (retest, dose inferred, filed as 0.5)
[17] = at 50.0 µM (retest, dose inferred, filed as 5.0)

Measured: growth inhibition

[O-]c1c2cc(-[n+]3c(-c4ccccc4)cc(-c4ccccc4)cc3-c3ccccc3)cc1COCCOCCOCCOCCOC2
active: [3]; at 100.0 µM 82% | [4]; at 100.0 µM 80% | [5]; at 100.0 µM 77% | [6]; at 100.0 µM 81% | [8]; at 100.0 µM 77% | [11]; at 100.0 µM 82% | [12]; at 100.0 µM 87% | [13]; at 100.0 µM 71% | [14]; at 100.0 µM 74%
inactive: [1]; at 1.2 µM 3% | [1]; at 3.7 µM -6% | [1]; at 11.0 µM -6% | [1]; at 33.0 µM -7% | [1]; at 100.0 µM 35% | [2]; at 1.2 µM -1% | [2]; at 3.7 µM 0% | [2]; at 11.0 µM 5% | [2]; at 33.0 µM 31% | [2]; at 100.0 µM 66% | [3]; at 1.2 µM -7% | [3]; at 3.7 µM -2% | [3]; at 11.0 µM -13% | [3]; at 33.0 µM 10% | [4]; at 1.2 µM 1% | [4]; at 3.7 µM -2% | [4]; [16] -5% | [4]; at 11.0 µM 0% | [4]; at 33.0 µM 17% | [4]; [17] 35% | [4]; at 50.0 µM 59.1% | [5]; at 1.2 µM -5% | [5]; at 3.7 µM -4% | [5]; [16] -7% | [5]; at 11.0 µM -2% | [5]; at 33.0 µM 4% | [5]; [17] 31% | [5]; at 50.0 µM 33% | [6]; at 1.2 µM 1% | [6]; at 3.7 µM 1% | [6]; at 11.0 µM 1% | [6]; at 33.0 µM 9% | [7]; [16] -11% | [7]; [17] 20% | [7]; at 50.0 µM 31.6% | [8]; at 1.2 µM -6% | [8]; at 3.7 µM 1% | [8]; at 11.0 µM -3% | [8]; at 33.0 µM -6% | [9]; [16] -31% | [9]; [17] 12% | [9]; at 50.0 µM 17.1% | [10]; at 1.2 µM -4% | [10]; at 3.7 µM -6% | [10]; [16] -19% | [10]; at 11.0 µM -4% | [10]; at 33.0 µM -8% | [10]; [17] 10% | [10]; at 50.0 µM 21.7% | [10]; at 100.0 µM 30% | [11]; at 1.2 µM -2% | [11]; at 3.7 µM -3% | [11]; at 11.0 µM -2% | [11]; at 33.0 µM 18% | [12]; at 1.2 µM -1% | [12]; at 3.7 µM -1% | [12]; at 11.0 µM -2% | [12]; at 33.0 µM 12% | [13]; at 1.2 µM -4% | [13]; at 3.7 µM -2% | [13]; at 11.0 µM -1% | [13]; at 33.0 µM 18% | [14]; at 1.2 µM -1% | [14]; at 3.7 µM -3% | [14]; at 11.0 µM -3% | [14]; at 33.0 µM 6%

CCCC#CCOC(=O)c1cc([N+](=O)[O-])cc([N+](=O)[O-])c1
inactive: [1]; at 1.2 µM -4% | [1]; at 3.7 µM 22% | [2]; at 1.2 µM 22% | [3]; at 1.2 µM -5% | [4]; at 1.2 µM 2% | [4]; at 3.7 µM 67% | [5]; at 1.2 µM -2% | [5]; at 3.7 µM 33% | [6]; at 1.2 µM 0% | [6]; at 3.7 µM 28% | [8]; at 1.2 µM -2% | [8]; at 3.7 µM 11% | [9]; [16] 23% | [10]; at 1.2 µM -9% | [10]; at 3.7 µM 4% | [11]; at 1.2 µM -5% | [12]; at 1.2 µM 1% | [12]; at 3.7 µM 30% | [13]; at 1.2 µM 4% | [14]; at 1.2 µM 4%
active: [1]; at 11.0 µM 99% | [1]; at 33.0 µM 99% | [1]; at 100.0 µM 99% | [2]; at 3.7 µM 92% | [2]; at 11.0 µM 99% | [2]; at 33.0 µM 99% | [2]; at 100.0 µM 99% | [3]; at 3.7 µM 86% | [3]; at 11.0 µM 99% | [3]; at 33.0 µM 99% | [3]; at 100.0 µM 99% | [4]; [16] 88% | [4]; at 11.0 µM 98% | [4]; at 33.0 µM 98% | [4]; [17] 99% | [4]; at 50.0 µM 99.5% | [4]; at 100.0 µM 99% | [5]; [16] 99% | [5]; at 11.0 µM 99% | [5]; at 33.0 µM 99% | [5]; [17] 100% | [5]; at 50.0 µM 99.7% | [5]; at 100.0 µM 99% | [6]; at 11.0 µM 98% | [6]; at 33.0 µM 99% | [6]; at 100.0 µM 99% | [7]; [16] 97% | [7]; [17] 100% | [7]; at 50.0 µM 99.7% | [8]; at 11.0 µM 99% | [8]; at 33.0 µM 99% | [8]; at 100.0 µM 99% | [9]; [17] 99% | [9]; at 50.0 µM 99.5% | [10]; [16] 86% | [10]; at 11.0 µM 98% | [10]; at 33.0 µM 98% | [10]; [17] 99% | [10]; at 50.0 µM 99.8% | [10]; at 100.0 µM 99% | [11]; at 3.7 µM 95% | [11]; at 11.0 µM 97% | [11]; at 33.0 µM 99% | [11]; at 100.0 µM 99% | [12]; at 11.0 µM 99% | [12]; at 33.0 µM 99% | [12]; at 100.0 µM 99% | [13]; at 3.7 µM 97% | [13]; at 11.0 µM 99% | [13]; at 33.0 µM 99% | [13]; at 100.0 µM 99% | [15]; [16] 97% | [15]; [17] 100% | [15]; at 50.0 µM 99.5% | [14]; at 3.7 µM 81% | [14]; at 11.0 µM 99% | [14]; at 33.0 µM 99% | [14]; at 100.0 µM 99%
